# From PubChem BioAssay (EPA / NIEHS)
# Several values for one entry are separate records, joined by “and”; a condition that tells them apart may be missing. Equal values may be shown once. Records with an inconclusive call do not appear. Activity calls are given as the source filed them. How the source made its calls, unless noted: active means hit-call score of the fitted dose curve at least 0.9, where 1 is the maximum; inconclusive means response in the unintended direction; inactive means score below 0.9.
# Columns and labels:
# [1] = ATG_VDRE_CIS: Attagene CIS-FACTORIAL HepG2 Assay for human Vitamin D Receptor Element (VDRE) (AID 2282968; active means hit-call score of the fitted dose curve at least 0.9, where 1 is the maximum; inactive means score below 0.9); conditions: HepG2 VDRE cis-reporter transcription, actives raise or lower the signal
# How it was run: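 Measures endogenous factor activity through cis-element-driven reporter transcripts in transiently transfected HepG2. Cells are treated 24 h; reporter mRNA is quantified by RT-PCR and capillary electrophoresis; fitting is bidirectional.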
# [2] = molecular target: Nuclear receptor subfamily 1 group I member 3 (Homo sapiens) (UniProt Q14994); assay: ATG_CAR_TRANS: Attagene TRANS-FACTORIAL HepG2 Assay for human Constitutive Androstane Receptor (CAR) (AID 2282969); conditions: HepG2 Attagene TRANS-FACTORIAL CAR reporter;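 further: activators raise reporter mRNA above DMSO so AC50 marks induction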
# How it was run: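 Signal is reporter mRNA induction relative to DMSO, measured 24 h after dosing by RT-PCR with fluorescent primer extension and capillary electrophoresis. Human HepG2 liver cells carried transiently transfected chimeric NR-Gal4/GAL4-UAS reporter constructs.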
# [3] = molecular target: X-box-binding protein 1 (Homo sapiens) (UniProt P17861); assay: ATG_Xbp1_CIS: Attagene CIS-FACTORIAL HepG2 Assay for human X-box Binding Protein 1 (XBP1) (AID 2282972; active means hit-call score of the fitted dose curve at least 0.9, where 1 is the maximum; inactive means score below 0.9); conditions: HepG2 XBP1 cis-element reporter, Attagene multiplex; actives raise or lower the signal
# How it was run: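 Reporter transcripts were quantified by RT-PCR with fluorescent primer extension and capillary electrophoresis after 24 h chemical exposure. Cells: transiently transfected HepG2 carrying cis-regulated reporter constructs; data fitted bidirectionally relative to DMSO.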
# [4] = ATG_M_19_TRANS: Attagene TRANS-FACTORIAL HepG2 Assay for M19 Transcription Factor (Internal Marker) (AID 2282974); conditions: HepG2 Attagene TRANS-FACTORIAL M19 internal marker reporter
# How it was run: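 Gain-of-signal in reporter mRNA, relative to DMSO, was scored from capillary electrophoresis fluorescence. HepG2 cells carried transiently transfected multiple reporter transcription units and were incubated with test chemicals for 24 h.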
# [5] = molecular target: Estrogen-related receptor gamma (Homo sapiens) (UniProt P62508); assay: ATG_ERRg_TRANS: Attagene TRANS-FACTORIAL HepG2 Assay for human Estrogen-Related Receptor gamma (ERRg) (AID 2282977); conditions: HepG2 Attagene TRANS reporter, ERRg transactivation;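 further: hits increase reporter signal over DMSO so potencies reflect activators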
# How it was run: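 Readout: fluorescent reporter-mRNA fragments resolved by capillary electrophoresis after RT-PCR and HpaI cut. Cells: transiently transfected HepG2 carrying GAL4-UAS reporters driven by exogenous NR-Gal4 chimeras, dosed 24 h. Activity fitted upward relative to DMSO baseline.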
# [6] = molecular target: Oxysterols receptor LXR-beta (Homo sapiens) (UniProt P55055); assay: ATG_LXRb_TRANS: Attagene TRANS-FACTORIAL HepG2 Assay for human Liver X Receptor beta (LXRb) (AID 2282981); conditions: HepG2 Attagene TRANS GAL4-LXRb reporter, mRNA
# How it was run: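 After 24 h of chemical treatment, transfected HepG2 cells yield total RNA; reporter cDNA is PCR-amplified, FAM-labelled, HpaI-cut and run on capillary electrophoresis. Signal reflects chimeric LXRb-Gal4 activity on GAL4-UAS reporters.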
# [7] = molecular target: Hepatocyte nuclear factor 4-alpha (Homo sapiens) (UniProt P41235); assay: ATG_HNF4a_TRANS: Attagene TRANS-FACTORIAL HepG2 Assay for human Hepatocyte Nuclear Factor 4 alpha (HNF4a) (AID 2282982); conditions: HepG2 HNF4a transactivation reporter, mRNA readout
# How it was run: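 Multiplexed reporter assay: transfected HepG2, 24 h exposure, total RNA → oligo(dT) RT → PCR → 6-FAM extension → HpaI digest → CE fluorescence. DMSO = negative control.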
# [8] = ATG_M_06_TRANS: Attagene TRANS-FACTORIAL HepG2 Assay for M06 Transcription Factor (Internal Marker) (AID 2282983); conditions: HepG2 Attagene TRANS M06 internal marker reporter;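 further: reporter transcript level by RT-PCR then capillary electrophoresis fluorescence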
# How it was run: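 Background-control reporter readout: after 24 h chemical exposure of transiently transfected HepG2 (GAL4-UAS reporter units), mRNA quantified by RT-PCR with fluorescent labeling and capillary electrophoresis. Gain-of-signal fitting against DMSO baseline.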
# [9] = ATG_M_32_TRANS: Attagene TRANS-FACTORIAL HepG2 Assay for M32 Transcription Factor (Internal Marker) (AID 2282984); conditions: HepG2 Attagene TRANS M32 internal marker reporter;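 further: transcript level of a background control reporter unit measured by RT-PCR and capillary electrophoresis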
# How it was run: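 Cell-based TRANS-format assay in HepG2: exogenous chimeric GAL4 reporter units transiently expressed, compounds applied 24 h. Reporter mRNA detected by RT-PCR plus capillary electrophoresis; this readout is an internal background marker.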
# [10] = molecular target: Transcriptional activator Myb (Homo sapiens) (UniProt P10242); assay: ATG_Myb_CIS: Attagene CIS-FACTORIAL HepG2 Assay for human Myeloblastosis (Myb) Proto-Oncogene Transcription Factor (AID 2282986; active means hit-call score of the fitted dose curve at least 0.9, where 1 is the maximum; inactive means score below 0.9); conditions: HepG2 Attagene CIS-FACTORIAL Myb reporter transcription; actives raise or lower the signal
# How it was run: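 Multiplexed cis-reporter system in HepG2: transient transfection, 24 h treatment, mRNA readout by RT-PCR and capillary electrophoresis. Both increases and decreases are scored versus DMSO negative control.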
# [11] = molecular target: Nuclear respiratory factor 1 (Homo sapiens) (UniProt Q16656); assay: ATG_NRF1_CIS: Attagene CIS-FACTORIAL HepG2 Assay for human Nuclear Respiratory Factor 1 (NRF1) Orphan Gene (AID 2282987; active means hit-call score of the fitted dose curve at least 0.9, where 1 is the maximum; inactive means score below 0.9); conditions: HepG2 NRF1 cis-element reporter, Attagene multiplex; actives raise or lower the signal
# How it was run: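 Endogenous factor activity was captured via cis-element-driven reporter transcripts in HepG2 cells. Following 24 h chemical treatment, transcripts were quantified by RT-PCR and capillary electrophoresis.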
# [12] = ATG_NFI_CIS: Attagene CIS-FACTORIAL HepG2 Assay for human Nuclear Factor I (NFI) (AID 2282989; active means hit-call score of the fitted dose curve at least 0.9, where 1 is the maximum; inactive means score below 0.9); conditions: HepG2 cis-regulatory reporter, NFI response element transcription; actives raise or lower the signal
# How it was run: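 Read-out: reporter mRNA via RT-PCR plus capillary electrophoresis with fluorescence detection. Transiently transfected HepG2 (endogenous TF activity on cis promoters), 24 h compound exposure; gain or loss of signal fitted against DMSO.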
# [13] = molecular target: Estrogen receptor (Homo sapiens) (UniProt P03372); assay: ATG_ERa_TRANS: Attagene TRANS-FACTORIAL HepG2 Assay for human Estrogen Receptor alpha (ERa) (AID 2282970); conditions: HepG2 Attagene TRANS ERa GAL4 reporter, mRNA
# How it was run: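 Reporter transcripts were measured 24 h after dosing by RT-PCR with fluorescent primer extension and capillary electrophoresis. The system is transiently transfected HepG2 expressing exogenous NR-Gal4 chimeras driving GAL4-UAS reporters; DMSO is the baseline.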
# [14] = molecular target: Steroid hormone receptor ERR1 (Homo sapiens) (UniProt P11474); assay: ATG_ERRa_TRANS: Attagene TRANS-FACTORIAL HepG2 Assay for human Estrogen-Related Receptor alpha (ERRa) (AID 2282971); conditions: HepG2 Attagene TRANS reporter, ERRa transactivation
# How it was run: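 Reporter transcripts from ERRa-Gal4 chimera activity measured in transiently transfected human HepG2 cells 24 hours after dosing, using RT-PCR with 6-FAM primer extension, HpaI digestion and capillary electrophoresis; DMSO is baseline.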
# [15] = molecular target: Bile acid receptor (Homo sapiens) (UniProt Q96RI1); assay: ATG_FXR_TRANS: Attagene TRANS-FACTORIAL HepG2 Assay for Farnesoid X Receptor (FXR) (AID 2282979); conditions: HepG2 Attagene TRANS FXR-GAL4 reporter transcription;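 further: hits raise reporter mRNA above DMSO so AC50 marks FXR activation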
# How it was run: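 Reporter transcripts from transfected HepG2 cells were measured 24 h after dosing, using RT-PCR with capillary electrophoresis of 6-FAM-labelled fragments. The read-out reflects activity of exogenous FXR-Gal4 chimera on GAL4-UAS units, with induction relative to DMSO.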
# [16] = molecular target: Oxysterols receptor LXR-alpha (Homo sapiens) (UniProt Q13133); assay: ATG_LXRa_TRANS: Attagene TRANS-FACTORIAL HepG2 Assay for human Liver X Receptor alpha (LXRa) (AID 2282980); conditions: HepG2 Attagene TRANS reporter, LXRa transactivation
# How it was run: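 Chemical-induced reporter mRNA measured by RT-PCR with fluorescent labelling and capillary electrophoresis after 24 h dosing of transiently transfected HepG2 cells expressing exogenous NR-Gal4 chimeras; increases scored against DMSO baseline.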
# [17] = ATG_GAL4_TRANS: Attagene TRANS-FACTORIAL HepG2 Assay for GAL4 (Internal Marker) (AID 2282976); conditions: HepG2 Attagene TRANS GAL4 internal marker reporter
# How it was run: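 In transfected human HepG2 liver cells dosed 24 h, GAL4 reporter mRNA serves as a baseline marker. Detection by RT-PCR with fluorescent capillary electrophoresis, activity fitted upward relative to DMSO.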
# [18] = molecular target: Glucocorticoid receptor (Homo sapiens) (UniProt P04150); assay: ATG_GR_TRANS: Attagene TRANS-FACTORIAL HepG2 Assay for human Glucocorticoid Receptor (GR) (AID 2282978); conditions: HepG2 Attagene TRANS GR reporter, mRNA transcription;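 further: activators score as hits since higher reporter transcript over DMSO is fitted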
# How it was run: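 HepG2 transient transfection, multiple reporter units, GAL4-UAS under NR-GAL4 chimera control. 24 h treatment. Reporter mRNA by RT-PCR/CE fluorescence, DMSO as negative control.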
# [19] = molecular target: Nuclear receptor subfamily 4 group A member 2 (Homo sapiens) (UniProt P43354); assay: ATG_NURR1_TRANS: Attagene TRANS-FACTORIAL HepG2 Assay for human Nuclear Receptor Related Protein 1 (NURR1) (AID 2282985); conditions: HepG2 Attagene TRANS reporter, mRNA readout
# How it was run: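 Measures transcriptional activation by an exogenous NR-Gal4 chimera in transfected HepG2 liver cells. After 24 h, reporter RNA is reverse-transcribed, amplified and resolved by capillary electrophoresis; DMSO defines baseline.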
# Estrogen receptor (Homo sapiens), sequence (P03372 whole entry, looked up, the tested form may be a part): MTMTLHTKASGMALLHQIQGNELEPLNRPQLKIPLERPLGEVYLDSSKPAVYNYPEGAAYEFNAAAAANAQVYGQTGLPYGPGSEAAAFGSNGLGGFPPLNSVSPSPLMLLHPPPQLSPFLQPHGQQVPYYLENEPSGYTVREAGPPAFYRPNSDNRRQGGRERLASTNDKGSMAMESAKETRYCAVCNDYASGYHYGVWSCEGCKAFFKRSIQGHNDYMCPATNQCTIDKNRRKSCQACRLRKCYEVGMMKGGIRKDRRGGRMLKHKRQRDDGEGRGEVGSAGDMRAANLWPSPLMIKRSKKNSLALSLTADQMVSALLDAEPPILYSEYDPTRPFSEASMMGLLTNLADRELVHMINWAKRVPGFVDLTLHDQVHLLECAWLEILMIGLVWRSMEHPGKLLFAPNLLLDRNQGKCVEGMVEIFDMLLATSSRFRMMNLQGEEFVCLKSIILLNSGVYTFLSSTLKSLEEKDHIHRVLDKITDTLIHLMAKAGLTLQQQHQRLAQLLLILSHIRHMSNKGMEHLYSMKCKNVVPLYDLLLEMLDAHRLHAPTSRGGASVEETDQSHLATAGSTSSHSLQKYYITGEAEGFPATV
# Bile acid receptor (Homo sapiens), sequence (Q96RI1 whole entry, looked up, the tested form may be a part): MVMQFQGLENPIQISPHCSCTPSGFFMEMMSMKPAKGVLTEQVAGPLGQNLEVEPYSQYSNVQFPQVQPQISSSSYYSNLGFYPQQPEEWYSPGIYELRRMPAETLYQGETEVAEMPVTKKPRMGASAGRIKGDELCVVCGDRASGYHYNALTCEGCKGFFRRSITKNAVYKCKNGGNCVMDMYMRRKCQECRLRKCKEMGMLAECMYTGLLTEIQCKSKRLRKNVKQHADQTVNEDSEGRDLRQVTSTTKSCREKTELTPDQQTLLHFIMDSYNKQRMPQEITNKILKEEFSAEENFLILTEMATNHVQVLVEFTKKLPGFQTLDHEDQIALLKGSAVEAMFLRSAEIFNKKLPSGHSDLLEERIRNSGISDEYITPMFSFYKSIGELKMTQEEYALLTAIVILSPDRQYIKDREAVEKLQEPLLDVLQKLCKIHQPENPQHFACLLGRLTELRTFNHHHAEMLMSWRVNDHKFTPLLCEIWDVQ
# Hepatocyte nuclear factor 4-alpha (Homo sapiens), sequence (P41235 whole entry, looked up): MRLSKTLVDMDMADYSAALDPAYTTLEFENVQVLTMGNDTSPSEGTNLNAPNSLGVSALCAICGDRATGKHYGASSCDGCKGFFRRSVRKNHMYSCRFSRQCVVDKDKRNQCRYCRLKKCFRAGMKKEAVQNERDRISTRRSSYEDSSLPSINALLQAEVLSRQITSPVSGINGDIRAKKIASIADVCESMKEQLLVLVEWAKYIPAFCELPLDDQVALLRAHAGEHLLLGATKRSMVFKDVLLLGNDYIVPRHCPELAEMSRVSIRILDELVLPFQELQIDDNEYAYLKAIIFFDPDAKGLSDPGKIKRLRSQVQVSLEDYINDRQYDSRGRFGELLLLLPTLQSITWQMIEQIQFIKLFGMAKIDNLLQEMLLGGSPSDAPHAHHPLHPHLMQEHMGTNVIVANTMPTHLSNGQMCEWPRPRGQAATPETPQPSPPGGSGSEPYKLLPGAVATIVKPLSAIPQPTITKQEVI
# Oxysterols receptor LXR-beta (Homo sapiens), sequence (P55055 whole entry, looked up, the tested form may be a part): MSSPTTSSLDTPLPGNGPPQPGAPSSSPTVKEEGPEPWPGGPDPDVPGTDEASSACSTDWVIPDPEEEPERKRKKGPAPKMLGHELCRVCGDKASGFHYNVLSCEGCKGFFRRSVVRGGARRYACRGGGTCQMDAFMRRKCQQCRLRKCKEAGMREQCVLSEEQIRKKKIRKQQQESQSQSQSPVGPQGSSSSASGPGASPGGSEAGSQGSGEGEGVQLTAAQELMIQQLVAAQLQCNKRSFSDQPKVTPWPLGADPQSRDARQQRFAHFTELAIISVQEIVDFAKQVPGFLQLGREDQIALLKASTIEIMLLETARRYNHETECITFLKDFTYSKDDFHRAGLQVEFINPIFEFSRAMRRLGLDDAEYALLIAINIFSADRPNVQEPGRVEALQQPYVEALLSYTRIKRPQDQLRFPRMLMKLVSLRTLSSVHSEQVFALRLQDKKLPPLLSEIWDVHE
# Transcriptional activator Myb (Homo sapiens), sequence (P10242 whole entry, looked up): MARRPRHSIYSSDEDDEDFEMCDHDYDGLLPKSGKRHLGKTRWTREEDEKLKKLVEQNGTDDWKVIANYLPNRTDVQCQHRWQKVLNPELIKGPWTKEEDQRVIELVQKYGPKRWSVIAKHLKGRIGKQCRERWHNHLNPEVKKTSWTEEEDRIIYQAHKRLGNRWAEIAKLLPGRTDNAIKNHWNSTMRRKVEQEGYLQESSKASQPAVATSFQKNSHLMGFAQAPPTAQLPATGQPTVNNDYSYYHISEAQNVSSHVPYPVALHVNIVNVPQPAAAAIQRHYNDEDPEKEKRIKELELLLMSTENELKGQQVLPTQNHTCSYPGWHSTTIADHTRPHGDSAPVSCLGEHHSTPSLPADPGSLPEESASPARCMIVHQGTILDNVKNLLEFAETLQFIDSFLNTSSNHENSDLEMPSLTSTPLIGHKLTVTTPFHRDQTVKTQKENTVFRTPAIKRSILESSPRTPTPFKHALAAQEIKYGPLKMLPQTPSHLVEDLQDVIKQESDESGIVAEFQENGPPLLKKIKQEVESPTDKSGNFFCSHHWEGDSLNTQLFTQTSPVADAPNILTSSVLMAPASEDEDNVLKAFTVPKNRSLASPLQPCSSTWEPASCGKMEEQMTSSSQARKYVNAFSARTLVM
# Nuclear respiratory factor 1 (Homo sapiens), sequence (Q16656 whole entry, looked up): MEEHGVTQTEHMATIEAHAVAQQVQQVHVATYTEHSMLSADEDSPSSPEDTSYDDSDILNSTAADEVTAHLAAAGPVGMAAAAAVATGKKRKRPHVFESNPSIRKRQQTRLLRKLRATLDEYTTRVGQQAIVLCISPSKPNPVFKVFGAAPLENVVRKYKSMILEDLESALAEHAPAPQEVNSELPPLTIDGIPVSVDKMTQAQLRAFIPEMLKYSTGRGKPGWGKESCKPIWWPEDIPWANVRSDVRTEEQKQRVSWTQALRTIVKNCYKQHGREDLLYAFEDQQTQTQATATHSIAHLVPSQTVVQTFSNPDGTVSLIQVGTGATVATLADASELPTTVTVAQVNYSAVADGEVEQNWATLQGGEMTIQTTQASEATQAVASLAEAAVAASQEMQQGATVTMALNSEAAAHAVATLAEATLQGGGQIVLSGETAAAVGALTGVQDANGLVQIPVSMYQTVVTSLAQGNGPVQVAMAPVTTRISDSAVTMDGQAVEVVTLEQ
# X-box-binding protein 1 (Homo sapiens), sequence (P17861 whole entry, looked up): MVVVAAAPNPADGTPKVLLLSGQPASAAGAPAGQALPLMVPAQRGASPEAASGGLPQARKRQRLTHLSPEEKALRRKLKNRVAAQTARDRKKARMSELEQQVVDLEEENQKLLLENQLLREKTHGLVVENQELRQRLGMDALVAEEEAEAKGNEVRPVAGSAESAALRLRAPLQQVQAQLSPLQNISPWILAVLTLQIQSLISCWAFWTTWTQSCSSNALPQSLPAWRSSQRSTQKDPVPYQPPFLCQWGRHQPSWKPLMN
# Glucocorticoid receptor (Homo sapiens), sequence (P04150 whole entry, looked up, the tested form may be a part): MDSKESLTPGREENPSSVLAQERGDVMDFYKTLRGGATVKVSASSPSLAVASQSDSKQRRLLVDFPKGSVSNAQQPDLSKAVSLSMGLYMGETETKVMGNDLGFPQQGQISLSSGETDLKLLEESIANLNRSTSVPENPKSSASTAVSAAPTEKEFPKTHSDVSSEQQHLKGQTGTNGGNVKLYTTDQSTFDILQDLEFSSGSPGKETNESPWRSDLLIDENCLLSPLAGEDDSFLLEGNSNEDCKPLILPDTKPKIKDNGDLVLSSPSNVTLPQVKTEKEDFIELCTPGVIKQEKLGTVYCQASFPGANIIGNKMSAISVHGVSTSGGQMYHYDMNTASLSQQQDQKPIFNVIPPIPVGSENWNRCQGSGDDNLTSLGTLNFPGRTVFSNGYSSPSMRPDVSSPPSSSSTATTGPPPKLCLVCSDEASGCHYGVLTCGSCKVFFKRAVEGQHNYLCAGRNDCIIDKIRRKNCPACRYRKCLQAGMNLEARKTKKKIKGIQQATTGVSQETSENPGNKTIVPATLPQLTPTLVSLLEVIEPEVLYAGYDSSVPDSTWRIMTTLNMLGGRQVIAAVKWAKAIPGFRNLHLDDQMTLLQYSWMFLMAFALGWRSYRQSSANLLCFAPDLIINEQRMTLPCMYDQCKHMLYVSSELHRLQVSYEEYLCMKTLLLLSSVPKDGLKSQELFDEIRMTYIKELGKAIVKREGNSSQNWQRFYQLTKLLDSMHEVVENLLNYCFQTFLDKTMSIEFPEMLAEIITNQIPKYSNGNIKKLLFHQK
# Estrogen-related receptor gamma (Homo sapiens), sequence (P62508 whole entry, looked up, the tested form may be a part): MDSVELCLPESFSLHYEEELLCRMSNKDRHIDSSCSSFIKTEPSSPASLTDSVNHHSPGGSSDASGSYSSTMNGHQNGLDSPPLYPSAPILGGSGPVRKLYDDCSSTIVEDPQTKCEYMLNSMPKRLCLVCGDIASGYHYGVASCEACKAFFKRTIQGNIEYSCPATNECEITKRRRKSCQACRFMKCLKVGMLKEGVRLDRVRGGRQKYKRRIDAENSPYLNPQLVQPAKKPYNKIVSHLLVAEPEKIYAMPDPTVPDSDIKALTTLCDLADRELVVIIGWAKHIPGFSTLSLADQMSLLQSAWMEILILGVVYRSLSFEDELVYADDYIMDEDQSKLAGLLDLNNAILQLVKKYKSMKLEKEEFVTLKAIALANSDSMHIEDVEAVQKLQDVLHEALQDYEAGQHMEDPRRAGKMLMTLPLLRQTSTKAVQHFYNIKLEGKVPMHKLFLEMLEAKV
smiles,measurement,setting,value
O=C1OC2(c3ccccc31)c1cc(I)c(O)c(I)c1Oc1c2cc(I)c(O)c1I,AC50,[1],20.4 µM (active) and 23.8 µM (active) and 22 µM (active)
same,outcome,[2],inactive
same,outcome,[3],inactive
same,outcome,[4],inactive
same,outcome,[5],inactive
same,outcome,[6],inactive
same,outcome,[7],inactive
same,outcome,[8],inactive
same,outcome,[9],inactive
same,outcome,[10],inactive
same,outcome,[11],inactive
same,outcome,[12],inactive
CCCCCCOC(=O)c1ccc(O)cc1,AC50,[1],49.9 µM (active)
same,AC50,[13],3.24 µM (active)
same,outcome,[14],inactive
same,outcome,[4],inactive
same,outcome,[15],inactive
same,outcome,[16],inactive
same,outcome,[6],inactive
same,outcome,[7],inactive
same,outcome,[8],inactive
same,outcome,[9],inactive
same,outcome,[10],inactive
same,AC50,[12],55 µM (active)
O=C(O)CCC(F)(F)C(F)(F)C(F)(F)C(F)(F)C(F)(F)C(F)(F)F,outcome,[1],inactive
same,AC50,[13],46.1 µM (active)
same,outcome,[3],inactive
same,outcome,[4],inactive
same,outcome,[17],inactive
same,outcome,[18],inactive
same,outcome,[15],inactive
same,outcome,[6],inactive
same,outcome,[9],inactive
same,outcome,[19],inactive
same,outcome,[10],inactive
same,outcome,[12],inactive
O=C1OC(=O)C(F)(F)C1(F)F,outcome,[1],inactive
same,outcome,[14],inactive
same,outcome,[3],inactive
same,outcome,[4],inactive
same,outcome,[18],inactive
same,outcome,[15],inactive
same,outcome,[6],inactive
same,outcome,[9],inactive
same,outcome,[10],inactive
same,outcome,[11],inactive
same,outcome,[12],inactive
COC(O)c1ccccc1 (stereo unspecified),outcome,[1],inactive
same,AC50,[13],56.7 µM (active)
same,outcome,[14],inactive
same,outcome,[3],inactive
same,outcome,[17],inactive
same,outcome,[5],inactive
same,outcome,[18],inactive
same,outcome,[15],inactive
same,outcome,[7],inactive
same,outcome,[8],inactive
same,outcome,[9],inactive
same,outcome,[10],inactive
same,outcome,[11],inactive
same,outcome,[12],inactive
Oc1c(Cl)ccc(Cl)c1Cl,outcome,[1],inactive
same,outcome,[13],inactive
same,outcome,[3],inactive
same,outcome,[6],inactive
same,outcome,[7],inactive
same,outcome,[8],inactive
same,outcome,[9],inactive
same,outcome,[10],inactive
same,outcome,[11],inactive
same,outcome,[12],inactive
COC(=O)C(F)(F)C(F)(F)C(F)(F)C(F)(F)C(F)(F)F,outcome,[1],inactive
same,outcome,[14],inactive
same,outcome,[3],inactive
same,outcome,[4],inactive
same,outcome,[7],inactive
same,outcome,[8],inactive
same,outcome,[9],inactive
same,outcome,[19],inactive
same,outcome,[10],inactive
same,outcome,[11],inactive
same,outcome,[12],inactive
O=C(NO)c1ccccc1,outcome,[1],inactive
same,outcome,[14],inactive
same,outcome,[3],inactive
same,outcome,[4],inactive
same,outcome,[17],inactive
same,outcome,[5],inactive
same,outcome,[18],inactive
same,outcome,[15],inactive
same,outcome,[7],inactive
same,outcome,[8],inactive
same,outcome,[9],inactive
same,outcome,[10],inactive
same,outcome,[11],inactive
same,outcome,[12],inactive
FC(F)=C(F)C(F)(F)C(F)(F)C(F)(F)C(F)F,outcome,[1],inactive
same,outcome,[13],inactive
same,outcome,[3],inactive
same,outcome,[17],inactive
same,outcome,[5],inactive
same,outcome,[15],inactive
same,outcome,[9],inactive
same,outcome,[10],inactive
same,outcome,[11],inactive
same,outcome,[12],inactive
CCCCCCCC(OC)OC,outcome,[1],inactive
same,outcome,[13],inactive
same,outcome,[3],inactive
same,outcome,[18],inactive
same,outcome,[15],inactive
same,outcome,[8],inactive
same,outcome,[10],inactive
same,outcome,[11],inactive
same,outcome,[12],inactive
CCCCc1oc2ccccc2c1C(=O)c1cc(I)c(OCCN(CC)CC)c(I)c1,AC50,[1],9.14 µM (active)
same,outcome,[13],inactive
same,AC50,[3],26.4 µM (active)
same,outcome,[4],inactive
same,outcome,[5],inactive
same,outcome,[18],inactive
same,outcome,[15],inactive
same,outcome,[16],inactive
same,outcome,[6],inactive
same,outcome,[9],inactive
same,outcome,[10],inactive
